{"source": "PubChem BioAssay (EPA / NIEHS)", "note": "Active and inactive are the calls of the source. The calls were made as follows: active = hit-call score of the fitted dose curve at least 0.9, where 1 is the maximum; inactive = score below 0.9.", "data": [{"experiment": "CCTE_Shafer_MEA_acute_per_network_burst_spike_number_std: CCTE's Neural Acute Assay for Standard Deviation of Number of Spikes in a Network Burst, Shafer Lab (AID 2284020);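 also: fitted for decrease in spike-number SD versus DMSO so actives lower it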", "experimental": "CCTE_Shafer_MEA_acute assay is conducted using Axion Biosystems 48 well microelectrode array (MEA) plates and Maestro recording system. Each well of the MEA plate contains a grid of 16 microelectrodes embedded in the culture surface. Electrically active cells, such as neurons, can be cultured over the electrodes, and electrical activity in these cells can be recorded extracellularly. The spontaneous firing of neurons is captured from each electrode on a microsecond timescale providing both temporally and spatially precise data. […] The CCTE_Shafer_MEA_acute assay uses primary cultures of rat cortical neurons. As these cultures mature over time, neural networks develop functional activity and form cohesive networks in which electrical activity can be highly coordinated. Baseline 40-minute recordings are made on days post-plating 13 or 15, followed by a secondary 40-minute recording after chemical exposure.CCTE_Shafer_MEA_acute_per_network_burst_spike_number_std is a component of the CCTE_Shafer_MEA_acute assay. It measures the standard deviation of the number of spikes (action potential firings) in a network burst (temporally-clustered group of spikes across multiple electrodes) during a recording in a microelectrode array (MEA) using Axion Biosystems Maestro 768 channel amplifier with the AxIS adaptive spike detector. The recordings before and after chemical treatment are used to calculate a percent change in the standard deviation of the number of spikes in network bursts in each well.Data from the assay component CCTE_Shafer_MEA_acute_burst_spike_number_std was analyzed into 1 assay endpoint. This assay endpoint, CCTE_Shafer_MEA_acute_burst_spike_number_std, was analyzed in the negative analysis fitting direction relative to DMSO as the negative control and baseline of activity. Using a type of functional reporter, gain or loss-of-signal activity can be used to understand electrical activity.\nSpontaneous activity in the cortical cultures was recorded using an Axion Biosystems Maestro 768 channel amplifier and Axion Integrated Studios (AxIS) v1.8 (or later) software. The amplifier recorded from all channels simultaneously (gain = 1200 x; sampling rate = 12.5 kHz/channel): raw signals were filtered with a Butterworth band-pass filter (300-5000 Hz), which filters out slower local field potentials leaving only fast potentials, i.e., \"spikes\", arising from extracellular currents associated with action potentials (Pine 2006; Wheeler and Nam 2011). On-line spike detection of filtered signals was conducted with the AxIS adaptive spike detector, using a threshold of 8x the root mean squared (rms) noise on each channel. Any electrodes with rms noise levels greater than 5 uV were grounded (e.g., no data were recorded). Once grounded, an electrode was grounded for the duration of the experiment. All recordings were conducted at 37 C. Wells were deemed usable if on the day of the exposure >/= 10 electrodes were active (defined as >/= 5 spikes/min). On DIV 13 or 15, a minimum of three wells from one cortical culture preparation were treated with each compound (0.03-40 uM). Prior to recording baseline activity, each mwMEA plate was placed in the Maestro at 37 C and allowed to sit for 20 min while firing rates stabilized. Baseline activity (40 min) was recorded before the addition of each compound. An additional 40 min of spontaneous activity was recorded in the presence of each compound. Changes in network parameters relative to baseline were assessed following compound treatment.", "values": [{"smiles": "CCCN(CCC)c1c([N+](=O)[O-])cc(C(F)(F)F)c(N)c1[N+](=O)[O-]", "outcome": "inactive"}, {"smiles": "Oc1ccc(C(c2ccc(O)cc2)C(Cl)(Cl)Cl)cc1", "AC50": "5 µM (active)"}, {"smiles": "CC(C)CCCCCCc1ccc(O)cc1", "outcome": "inactive"}, {"smiles": "CC(C)(C)[C@@H](O)[C@@H](Cc1ccc(Cl)cc1)n1cncn1", "outcome": "inactive"}, {"smiles": "C#CCOC(=O)[C@@H](C)Oc1ccc(Oc2ncc(Cl)cc2F)cc1", "outcome": "inactive"}, {"smiles": "CC(C)(c1ccc(O)cc1)c1ccc(O)cc1", "outcome": "inactive"}, {"smiles": "OB(O)O", "outcome": "inactive"}, {"smiles": "Cc1nn(C)c(Oc2ccccc2)c1C=NOCc1ccc(C(=O)OC(C)(C)C)cc1", "outcome": "inactive"}, {"smiles": "C=CCOC(Cn1ccnc1)c1ccc(Cl)cc1Cl", "note": "(centres undefined)", "outcome": "inactive"}, {"smiles": "CCCCC(CC)CN1C(=O)C2C3C=CC(C3)C2C1=O", "note": "(centres undefined)", "AC50": "29.8 µM (active)"}, {"smiles": "N#CSCSc1nc2ccccc2s1", "AC50": "20 µM (active)"}, {"smiles": "O=C(c1ccccc1)C1CCCCC1", "outcome": "inactive"}, {"smiles": "CC1(C)C(C=C(Cl)Cl)C1C(=O)OCc1cccc(Oc2ccccc2)c1", "note": "(centres undefined)", "outcome": "inactive"}, {"smiles": "O=C(c1ccc(O)cc1O)c1ccc(O)cc1O", "outcome": "inactive"}, {"smiles": "O=C(Nc1ccc([N+](=O)[O-])cc1Cl)c1cc(Cl)ccc1O", "AC50": "0.37 µM (active)"}, {"smiles": "COC(=O)c1ccccc1C(=O)O", "outcome": "inactive"}, {"smiles": "CSC(=O)c1cccc2nnsc12", "outcome": "inactive"}, {"smiles": "O=C(O)c1ccccc1", "outcome": "inactive"}, {"smiles": "CCNc1nc(N)nc(Cl)n1", "outcome": "inactive"}]}]}
